In all, about 400,000 compounds went through this assay and about 5,500 (1.4%) were called active. Entries that show only a call come without a potency. Another 9% or so got no clear call; they are omitted. Calls follow the shape of the dose curve; as a rule, active = well fitted cell-killing curve with a large enough effect; inconclusive = small, poorly fitted or top-dose-only effect, or effect the other way; inactive = flat fitted curve, though single readings scatter. For the sample, actives were picked, then their nearest neighbours and some compounds at random.
Potency is read from the fitted curve at half-maximal effect.

This experiment can be described thus: qHTS assay for MDR1-selective chemotherapeutics: Primary screen using the parental adenocarcinoma cell KB-3-1. Also: nearly all actives have a fitted effect of over 60% in size. The note with it: KB-3-1 viability, CellTiter-Glo ATP luminescence, 72 h; series mostly up to 46.1 µM. The essentials: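 Using CellTiter-Glo luminescence, growth of non-resistant KB-3-1 adenocarcinoma cells is assessed 72 h after pin-tool compound addition at 37 °C. Normalized responses across the concentration series yield fitted curves.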
For orientation: Quantitative high-throughput screening tests each substance at several concentrations.
Regarding `Cc1ccc(CNC(=O)CSC2=Nc3ccccc3C3=NC(C)C(=O)N23)cc1` (stereo unspecified), the Potency entry was “inactive”.

With `Cc1nc2c(-c3ccccc3)c(C)nn2c(C)c1CCC(=O)NCCc1ccccc1`, the Potency result is “inactive”.

For `Cc1cc(C)nc(N/N=C/c2c(CO)cnc(C)c2O)n1`, the Potency result was “inactive”.

Regarding `CC(C)Cn1c(C2CC(=O)N(c3ccccc3Cl)C2)nc2ccccc21` (stereo unspecified), the Potency result is “inactive”.

For `Oc1ccc2ccccc2c1N=Nc1nccs1`, the Potency is 14.6 µM (active).

With `O=C(Nc1nc2ccc([N+](=O)[O-])cc2s1)c1ccc(S(=O)(=O)N2CCCc3ccccc32)cc1`, the Potency is 2.06 µM (active).

As to `O=C(NNC(=O)c1ccc(Cl)nc1)c1ccc(Br)cc1`, the Potency entry was “inactive”.

Turning to `Cc1ccc(Cn2cc(CN3CC(N4CCN(C)CC4)CS3(=O)=O)nn2)cc1` (stereo unspecified), the Potency entry is “inactive”.

For the molecule `CCc1nn(-c2cc(Oc3cccc4ccccc34)nc(-c3ccccc3)n2)c(N)c1C#N`, the Potency was 5.8 µM (active).

In the case of `CCOc1ccc(OCC)c(NS(=O)(=O)c2ccc3[nH]c(=O)ccc3c2)c1`, the Potency entry is “inactive”.

With `CCc1cccc(C)c1NS(=O)(=O)c1cc(Br)cnc1N`, the Potency result is “inactive”.

On to `CCc1ccc(NC(=O)c2cc3c(=O)n(Cc4cccnc4)ccc3nc2C)cc1`, for which the Potency entry was “inactive”.

For the molecule `CN(CCOc1ccc(CC2SC(=O)NC2=O)cc1)c1ccccn1` (stereo unspecified), the Potency entry is “inactive”.

Turning to `CS(=O)(=O)N(CC(=O)NCc1ccco1)c1ccc2c(c1)OCO2`, the Potency result was “inactive”.

As for `COc1ccc(N2CCN(S(=O)(=O)c3ccc4c(c3)CC(=O)N4)CC2)cc1`, the Potency result was “inactive”.

`COc1ccc(-c2onc(C)c2C)cc1S(=O)(=O)NCC1CCN(Cc2cccc(F)c2)CC1`: the Potency entry is “inactive”.

`CC(=O)c1ccc(NS(=O)(=O)c2ccc(-c3cc(C)no3)s2)cc1`: the Potency entry was “inactive”.

On to `CCN(CC)S(=O)(=O)c1ccc2c(c1)c(=O)c(C(=O)N1CCN(c3cccc(Cl)c3)CC1)cn2C`, for which the Potency result is “inactive”.

Regarding `CN1C(=O)c2ccccc2Sc2ccc(NC(=O)Cc3ccc(Cl)cc3)cc21`, the Potency entry is “inactive”.

For the molecule `CCOC(=O)c1ccc(NC(=O)C2CC(=O)NC(=Nc3ccc(C)c(C)c3)S2)cc1` (stereo unspecified), the Potency result is “inactive”.

Turning to `CCCC[C@H]1COCCS(=O)(=O)N1Cc1cccc(Cl)c1`, the Potency result is “inactive”.

For the molecule `CCN(CC)S(=O)(=O)c1nnc(NC(=O)COc2ccccc2Cl)s1`, the Potency result was “inactive”.

With `CC1=C(C)CC(C(=O)NNC(=O)c2ccccc2O)C(C(=O)O)C1` (stereo unspecified), the Potency entry was “inactive”.

Consider `CCC(O)CNc1nc(-n2nc(C)cc2C)nc2sc3c(c12)CC(C)(C)OC3` (stereo unspecified), for which the Potency entry was “inactive”.

For `CCOCCOC(=O)C1=C(C)NC(=O)NC1c1ccc2c(c1)OCO2` (stereo unspecified), the Potency result is “inactive”.

On to `CCC1CCCCN1C(=O)Cn1c(=O)n(CCCCCC(=O)NCc2ccccc2)c(=O)c2sccc21` (stereo unspecified), for which the Potency result is “inactive”.

For the molecule `COc1cccc(CNC(=O)c2nnn(CC(=O)Nc3cc(C)ccc3C)c2N)c1`, the Potency result is “inactive”.

In the case of `CN(O)C(=S)c1ccccc1`, the Potency was 0.0052 µM (active).

Consider `CCOC(=O)c1cc(-c2ccc(OC)c(S(=O)(=O)Nc3ccc(OC)cc3OC)c2)on1`, for which the Potency entry is “inactive”.

Consider `Cc1ccc(F)cc1NC(=O)CCSc1nc(-c2ccco2)cc(C(F)(F)F)n1`, for which the Potency result is “inactive”.

Turning to `COc1ccc(CNc2nnnn2C)cc1`, the Potency result was “inactive”.

For `CCc1cccc(NC(=O)CN(C)S(=O)(=O)c2ccc3[nH]c4c(c3c2)CCCC4)c1`, the Potency result is “inactive”.

Regarding `CCc1ccc(CCC(=O)Nc2ccc(S(N)(=O)=O)cc2)o1`, the Potency entry was “inactive”.

Take `O=C1/C(=C\c2ccccc2Cl)SC(=S)N1CCC(=O)N1CCCc2ccccc21`: the Potency was 23.1 µM (active).

In the case of `Cc1ccc(C(=O)Nc2ncccc2C)cc1S(=O)(=O)N1CCOCC1`, the Potency entry is “inactive”.

Regarding `COc1cc(OC)c(NC(=O)c2nc(-c3ccncc3)no2)cc1Cl`, the Potency entry was “inactive”.

On to `Cc1nn(-c2ccccc2)c(C)c1NC(=O)COc1ccc(Cl)cc1Cl`, for which the Potency is 5.17 µM (active).

As to `CCOc1ccc(NC(=O)C(=O)NCCc2csc3nc(-c4ccccc4F)nn23)cc1`, the Potency result is “inactive”.

With `O=C(Nc1nnc(Cc2ccc(Cl)cc2)s1)c1ccncc1`, the Potency result is “inactive”.

On to `CCc1nc2ccc(C(=O)N3CCN(c4cc(Cl)ccc4C)CC3)cc2nc1CC`, for which the Potency result is “inactive”.

In the case of `COc1cc(Cl)c(NC(=O)CC(C)S(=O)(=O)c2cc3c(cc2C)NC(=O)CO3)c(OC)c1` (stereo unspecified), the Potency result is “inactive”.

Consider `Cc1cccc(NC(=S)NCc2ccc3[nH]c4c(c3c2)CCCC4)c1`, for which the Potency is 16.4 µM (active).

For the molecule `CCCCOc1ccc(C(=O)Nc2cccc(-c3nc4ccccc4o3)c2C)cc1`, the Potency result is “inactive”.

As to `CC1(C)N=C(N)NC(Nc2ccc(Cl)cc2)=N1`, the Potency result was “inactive”.

Take `CCOc1ccc(-n2c(SCC(=O)Nc3cc(C(=O)O)ccc3Cl)nc3ccccc3c2=O)cc1`: the Potency result was “inactive”.

Turning to `Cc1onc(-c2ccccc2Cl)c1C(=O)OCc1nnc(-c2ccccc2)o1`, the Potency entry is “inactive”.

Turning to `COc1ccc2c(c1)c(=Cc1ccc(N(C)C)cc1)c1cc(-c3ccccc3)[n+](C)n12`, the Potency was 3.66 µM (active).

`CCOc1ccccc1NC(=O)CN1CCCN(Cc2cccc(Cl)c2)S1(=O)=O`: the Potency entry was “inactive”.

For the molecule `O=C(NNC(=O)c1ccccc1O)c1ccccc1O`, the Potency is 2.59 µM (active).

Regarding `O=C(CSc1nc(-c2cccc(F)c2)[nH]c1-c1ccccc1)Nc1ccc2c(c1)OCO2`, the Potency result is “inactive”.

Regarding `Cc1ccc(-c2nn(CCC(=O)Nc3ccc(Cl)c(Cl)c3)c(=O)c3ccccc23)cc1`, the Potency entry is “inactive”.

For the molecule `Clc1cccc[n+]1CCCC[n+]1ccccc1Cl`, the Potency result was “inactive”.

Consider `CC(=O)Nc1cccc(-c2ccnc3c2CC(C)(C(=O)NCc2ccccc2)O3)c1` (stereo unspecified), for which the Potency was 2.91 µM (active).

Regarding `CCC(=O)Nc1cccc(-c2nc3cc(C)ccc3o2)c1`, the Potency result is “inactive”.

For `CCOC(=O)C1=CC[C@@H](c2ccccc2)N(S(=O)(=O)c2ccc(C)cc2)[C@H]1c1cccc(OC)c1`, the Potency entry is “inactive”.

`CCOC(=O)c1c(NC(=O)c2cc(-c3ccc(Cl)cc3)on2)sc2c1CCCC2`: the Potency entry was “inactive”.

For the molecule `COc1ccccc1Nc1nc(N)nc(N)c1S(=O)(=O)c1ccccc1`, the Potency entry was “inactive”.

Regarding `O=[N+]([O-])c1ccc(/C=C/c2ccc3cccnc3c2)cc1`, the Potency result is “inactive”.

Consider `CCN(CC)CCNc1ncnc2c1cnn2-c1cc(Cl)ccc1C`, for which the Potency result was “inactive”.

With `COc1cccc(OCC(=O)NNC(=O)c2cnccn2)c1`, the Potency entry is “inactive”.

On to `CCOc1ccc(Br)cc1CSC(=N)N`, for which the Potency is 23.1 µM (active).

With `CCS(=O)(=O)c1ncc(N(Cc2ccc(F)cc2)Cc2ccco2)c(C(=O)Nc2cc(C)ccc2C)n1`, the Potency entry is “inactive”.

Consider `CC(C)Oc1ccc(NC(=O)c2cc3ccccc3o2)cc1`, for which the Potency result is “inactive”.

In the case of `Cc1ccc2nc(COc3cccc(NC(=O)c4cccc(Cl)c4)c3)cc(=O)n2c1`, the Potency result was “inactive”.

As for `CSc1ccccc1NC(=O)c1cc(Cl)sc1Cl`, the Potency entry is “inactive”.

Regarding `COc1ccc(-c2nc3c(s2)CCc2onc(-c4ccc(OC)cc4)c2-3)cc1`, the Potency is 20.6 µM (active).

Regarding `Cc1cccc(NC(=O)Cn2cc(S(=O)(=O)Cc3ccccc3Cl)c3ccccc32)c1`, the Potency entry was “inactive”.

For `CC(C)CC(COCc1ccc(Cl)cc1)N1CCN(C(=O)c2ccc(C(F)(F)F)cc2)CCC1=O` (stereo unspecified), the Potency is 18.4 µM (active).

In the case of `Cc1ccccc1-c1nc(CS(=O)(=O)CC(=O)Nc2cc(Cl)cc(Cl)c2)c(C)o1`, the Potency result is “inactive”.

Consider `COc1ccc(-c2cc(C(F)(F)F)nc(SCC(=O)N(C)Cc3ccccc3)n2)cc1OC`, for which the Potency entry was “inactive”.

Regarding `Cc1c(CN2CCC(CO)(CCOc3ccccc3)CC2)[nH]c2ccc(Cl)cc12`, the Potency is 14.6 µM (active).

Regarding `O=C(CCC(=O)N1CC2CCCN2c2ccccc21)NCc1ccccc1Cl` (stereo unspecified), the Potency entry is “inactive”.

On to `CCOc1n[nH]c(-c2ccccc2)n1`, for which the Potency result is “inactive”.

For `CC(=O)c1cc(NC(=O)c2ccccc2)c(=O)oc1/C=C/N(C)C`, the Potency result is “inactive”.

Consider `CCOC(=O)c1ccc(NC(=O)c2ncn(-c3ccccc3)n2)cc1`, for which the Potency result is “inactive”.

Regarding `C[N+](C)(C)CCNC(=O)c1c[nH]c2ccccc12`, the Potency entry was “inactive”.

With `O=C(c1ccco1)N(Cc1cccs1)c1ccc(O)cc1`, the Potency entry is “inactive”.

As for `O=C1C=C(c2ccnc3cc(Cl)ccc23)C[C@@H](c2ccc3c(c2)OCO3)C1`, the Potency is 23.1 µM (active).

Consider `Cc1ccccc1CSCCNC(=O)C1CCN(S(=O)(=O)Cc2ccccc2)CC1`, for which the Potency result was “inactive”.

For `Cc1ccc(CN2CCC(CNC(=O)c3cnn(-c4ccccc4Cl)c3C3CCN(C(=O)OC(C)(C)C)CC3)CC2)cc1`, the Potency entry was “inactive”.

For the molecule `Cc1cccc(NC(=O)c2nc(S(=O)(=O)Cc3ccccc3)ncc2Cl)c1`, the Potency was 5.8 µM (active).

For the molecule `Cc1ccc2nc(CN3CCN(S(=O)(=O)c4ccc(C)c(C)c4)CC3)oc2c1`, the Potency entry was “inactive”.

On to `CC1CCN(c2ccc(C(=O)NCc3ccc4c(c3)OCO4)cc2[N+](=O)[O-])CC1`, for which the Potency result is “inactive”.

On to `COC(=O)C1=C(Nc2ccc(C)cc2)C=C(C)C(C(=O)OC)C1c1ccc(F)cc1` (stereo unspecified), for which the Potency is 11.2 µM (active).

`O=C(NCc1ccccc1)C(=O)NCC(c1ccco1)S(=O)(=O)c1ccc(Cl)cc1` (stereo unspecified): the Potency result is “inactive”.

As to `Cc1sc2ncn(CC(=O)N3CCN(c4ccc(F)cc4)CC3)c(=O)c2c1S(=O)(=O)N1CCN(c2ncccn2)CC1`, the Potency result was “inactive”.

Regarding `CCOC(=O)c1ccc(NC(=O)CCn2cnnn2)cc1`, the Potency entry is “inactive”.

Turning to `COc1ccc(NC(=O)c2ccc3nc(CCc4ccccc4)oc3c2)c(OC)c1`, the Potency entry was “inactive”.

In the case of `COc1cc(C(=O)Nc2ccc(-n3c(C)nc4ccccc4c3=O)cc2)cc(OC)c1OC`, the Potency result is “inactive”.

In the case of `CC1CCCCN1S(=O)(=O)c1ccc(C(=O)Nc2nnc(-c3cccs3)o2)cc1` (stereo unspecified), the Potency was 9.2 µM (active).

On to `CCc1cccc(C)c1NS(=O)(=O)c1ccc(-c2cc(C)no2)s1`, for which the Potency is 1.16 µM (active).

As for `CC1CCCCN1CC(=O)N1CCCc2c1c(=O)oc1ccc(OCc3ccccc3)cc21` (stereo unspecified), the Potency result was “inactive”.

As to `CC(=O)Nc1ccc(NC(=O)c2cc3sccc3n2Cc2ccc(F)cc2)cc1`, the Potency result is “inactive”.

With `CCOC(=O)CSC1=Nc2ccccc2C2=NC(CCC(=O)NCc3ccc(F)cc3)C(=O)N12` (stereo unspecified), the Potency entry was “inactive”.

For the molecule `CCOC(=O)CCP(=O)(O)C(O)(c1ccccc1)c1ccccc1`, the Potency entry was “inactive”.

`Cc1ccccc1NC(=S)N(CCCN1CCOCC1)Cc1cccs1`: the Potency entry is “inactive”.

On to `Cc1ccc(Cl)cc1NC(=O)C(C)n1nnc2sc(-c3ccccc3)cc2c1=O` (stereo unspecified), for which the Potency result was “inactive”.

For the molecule `COc1ccccc1NC(=O)C1=C(C)Nc2nc3ccccc3n2C1c1cccs1` (stereo unspecified), the Potency was 3.26 µM (active).

For `CCc1c(C)nc2c(-c3ccccc3)c(C)nn2c1Nc1ccc(NC(C)=O)cc1`, the Potency entry is “inactive”.

For the molecule `COc1cccc(C(=O)NC2(C(F)(F)F)C(=O)Nc3c2c(=O)[nH]c(=O)n3-c2ccc(C)cc2)c1` (stereo unspecified), the Potency entry is “inactive”.

Consider `COc1cccc(C(=O)Nc2ccc(N3CCN(C(=O)c4ccco4)CC3)cc2)c1`, for which the Potency is 4.61 µM (active).
